# Measurements taken from PubChem BioAssay (NCATS).
# Results filed as inconclusive are left out. Where a call stands in place of a potency, no number is given. Active and inactive are the calls of the source. Calls come from the whole dose curve; as a rule, active = well fitted curve in the direction sought with a large enough effect; inconclusive = small, poorly fitted or top-dose-only effect, or another doubt; inactive = no such curve, though single readings can be large; an effect the other way counts as inactive or inconclusive.
# Legend:
# [1] = Cell Viability - LYMP1-003 - Assay at 40 hr (AID 964); note: nearly all actives have a fitted effect of over 60% in size; note: potency is the fitted concentration of half-maximal effect
# Summary of the method: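 Luminescent ATP signal (CellTiter-Glo) served as the viability read-out after 40 hr compound treatment of human lymphoblastoid LYMP1-003 cells at 37 C. Decreases in ATP were fitted with the Hill equation to give AC50.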
# [2] = Cell Viability - LYMP2-003 (AID 965);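 note: cells exposed to compounds for 24 h before reading; nearly all actives have a fitted effect of over 50% in size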; note: potency is the fitted concentration of half-maximal effect
# Summary of the method: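 qHTS, human lymphoblastoid line, 2500 cells/well, complete medium. 24 h drug, 37 C. ATP-based luminescent readout; Hill-fit AC50.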
# [3] = Cell Viability - LYMP2-005 (AID 967); note: potency is the fitted concentration of half-maximal effect
# Summary of the method: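 Luciferase-based ATP quantitation served as the viability measure in human lymphoblastoid LYMP2-005 cells exposed to test compounds for 24 h at 37 C in complete culture medium. Potency (AC50) was obtained by fitting concentration-response curves with the Hill equation.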
# [4] = Cell Viability - LYMP2-009 (AID 968); note: nearly all actives have a fitted effect of over 55% in size; note: potency is the fitted concentration of half-maximal effect
# [5] = Cell Viability - LYMP2-011 (AID 969); note: nearly all actives have a fitted effect of over 60% in size
# Summary of the method: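 In this qHTS cytotoxicity format, compounds are tested across concentrations on human lymphoblastoid cells in complete medium for 24 hours at 37 C. Viability is taken as cellular ATP measured by luciferase luminescence.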
# [6] = Cell Viability - LYMP2-013 (AID 970); note: series mostly up to about 92 µM; nearly all actives have a fitted effect of over 55% in size
# Text: (§1) NIH Chemical Genomics Center [NCGC]
# (§2) NIH Molecular Libraries Screening Centers Network [MLSCN]
# (§3) National Institutes of Environmental Health Sciences [NIEHS]
# (§4) National Toxicology Program [NTP]
# (§5) We have developed a 1536-well cell-based assay for quantitative high throughput screening (qHTS) against a number of cell lines to determine in vitro cytotoxicity of small molecules. This particular assay uses a human lymphoblastoid cell line (LYMP2-013) purchased from Coriell Institute for Medical Research.
# (§6) NCGC Assay Protocol Summary:
# (§7) The CellTiter-Glo luminescent cell viability assay (Promega) is a homogeneous method to measure the number of viable cells in culture. The end point readout of this assay is based on quantitation of intracellular ATP, an indicator of metabolic activity, using the luciferase reaction. Luciferase catalyzes the oxidation of beetle Luciferin to oxyluciferin and light in the presence of ATP. The luminescent signal is proportional to amount of ATP present.
# (§8) Using the CellTiter-Glo luminescent cell viability assay, the amount of cellular ATP was measured in the lymphoblastoid cell line with complete culture medium following compound treatment for 24 hours. The assay was performed in opaque white Kalypsys 1536-well plates. In the screen, tetraoctylammonium bromide was used as positive control. Library compounds were measured for their ability to cause acute toxicity in the cell line, as reflected by a decrease in intracellular ATP levels, in a concentration-dependent manner. […] AC50 values were determined from concentration-response data modeled with the standard Hill equation.
# (§9) qHTS protocol for CellTiter Glo lymphoblastoid cellular assay
# (§10) [Step] [Parameter] [Value] [Description]
# (§11) 1. Reagent; 5 uL; 2500 lymphoblastoid cells/well
# (§12) 2. Time; 5 hr; 37 C incubation
# (§13) 4. Controls; 23 nL; Tetraoctylammonium bromide 6.4pM to 92 uM
# (§14) 5. Time; 24 hr; 37 C incubation
# (§15) 6. Reagent; 5 uL; CellTiter Glo reagent
# (§16) 7. Time; 30 min; Room Temperature
# (§17) 8. Detection; Luminescence; Viewlux plate reader
# (§18) Keywords: cell viability, cytotoxicity, lymphoblastoid cell line, luminescence, NTPHTS, NTPHTS_NCGC, NIEHS, DSSTox, MLSMR, MLSCN, NIH Roadmap, qHTS, NCGC
# [7] = Cell Viability - LYMP2-015 (AID 971); note: nearly all actives have a fitted effect of over 55% in size
# Summary of the method: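 Cells are seeded at 2500 per well and incubated 5 hr at 37 C. Compounds are added across a concentration series for 24 hr at 37 C. CellTiter-Glo is added, and luminescence is read after 30 min at room temperature.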
# [8] = Cell Viability - LYMP2-017 (AID 972); note: series mostly up to about 92 µM; nearly all actives have a fitted effect of over 55% in size
# Summary of the method: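 Cytotoxicity is scored as a concentration-dependent drop in cellular ATP in a human lymphoblastoid line after 24 hr treatment at 37 C. Values are AC50s from Hill-equation modelling.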
# [9] = Cell Viability - LYMP2-019 (AID 973); note: nearly all actives have a fitted effect of over 55% in size
# Text: as §1, §2, §3, §4
# as §5, with “(LYMP2-019)” for “(LYMP2-013)”
# as §6, §7, §8, §9, §10, §11, §12, §13, §14, §15, §16, §17, §18
# [10] = Cell Viability - LYMP2-021 (AID 974)
# Summary of the method: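 Loss of cellular ATP, measured with a luciferase-based CellTiter-Glo readout, serves as the toxicity signal in human lymphoblastoid cells treated for 24 hours at 37 C. Potency is reported as AC50 from a standard Hill model.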
Compound,Potency [1],Potency [2],Potency [3],Potency [4],outcome [5],outcome [6],outcome [7],outcome [8],outcome [9],outcome [10]
CCCCOCCOCCOCc1cc2c(cc1CCC)OCO2,inactive,inactive,inactive,inactive,inactive,inactive,inactive,inactive,inactive,inactive
Nc1ncn([C@@H]2O[C@H](CO)[C@@H](O)[C@H]2O)c(=O)n1,12.6 µM (active),10 µM (active),12.6 µM (active),15.8 µM (active),,,,,,
CCCCNC(=O)NS(=O)(=O)c1ccc(C)cc1,inactive,inactive,inactive,inactive,inactive,inactive,inactive,inactive,inactive,inactive
Nc1nc(N)c2nc(-c3ccccc3)c(N)nc2n1,,inactive,inactive,inactive,inactive,inactive,inactive,,inactive,inactive
O=c1[nH]c(=O)n([C@H]2C[C@H](O)[C@@H](CO)O2)cc1Br,inactive,inactive,inactive,inactive,inactive,inactive,inactive,inactive,inactive,inactive
COC(=O)[C@H]1[C@H]2C[C@@H]3c4[nH]c5cc(OC)ccc5c4CCN3C[C@H]2C[C@@H](OC(=O)c2cc(OC)c(OC)c(OC)c2)[C@@H]1OC,39.8 µM (active),,,,,,,,,
NC(=O)N1c2ccccc2C=Cc2ccccc21,inactive,inactive,inactive,inactive,inactive,inactive,inactive,inactive,inactive,inactive
COc1ccc(CN(CCN(C)C)c2ccccn2)cc1,inactive,inactive,inactive,inactive,inactive,inactive,inactive,inactive,inactive,inactive
NC(=Nc1ccccc1)Nc1ccccc1,inactive,inactive,inactive,inactive,inactive,inactive,inactive,inactive,inactive,inactive
CN=C(NC#N)NCCSCc1nc[nH]c1C,inactive,inactive,inactive,inactive,inactive,inactive,inactive,inactive,inactive,inactive
COc1cc(Cc2cnc(N)nc2N)cc(OC)c1OC,inactive,inactive,inactive,inactive,inactive,inactive,inactive,inactive,inactive,inactive
